# From PubChem BioAssay AID1159580 (chemical genetic matrix, 2015)
# Hit rate of the full screen: of about 5,500 compounds, about 2,000 (36%) were called active. Inconclusive results (about 18%) are left out. The list shows a part of the results. A number with no mark means an inactive call. Cut-off read from the data, not from the text of the source: active = normalized growth mostly below about 0.91 (no sharp cut-off); inconclusive = no clear call, values can overlap the other calls; inactive = mostly above about 0.92.
# Assay: chemical genetic growth profiling, strain panel (AID 1159580);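 note: tested at 20 µM; growth read once vehicle control cultures reached saturation at 30 °C; 1 = growth at the plate median or of vehicle wells; lower values mean less growth of the strain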
# Details: S. cerevisiae deletion strains, growth OD
structure (smiles),measurement,setting,value
O=C(Oc1cccc2cccnc12)c1ccccc1,normalized growth,"locus YAL021C, strain ccr4, active compounds read low",0.962
same,normalized growth,"locus YAL026C, strain drs2, active compounds read low",0.921
same,normalized growth,"locus YAL030W, strain snc1, active compounds read low",0.928 (active)
same,normalized growth,"locus YBL061C, strain skt5, active compounds read low",0.951
same,normalized growth,"locus YBR009C, strain hhf1, active compounds read low",0.956
same,normalized growth,"locus YBR023C, strain chs3, active compounds read low",0.956
same,normalized growth,"locus YBR171W, strain sec66, active compounds read low",0.917
same,normalized growth,"locus YBR231C, strain swc5, active compounds read low",0.995
same,normalized growth,"locus YBR279W, strain paf1, active compounds read low",0.957
same,normalized growth,"locus YCL011C, strain gbp2, active compounds read low",0.959
same,normalized growth,"locus YCL016C, strain dcc1, active compounds read low",0.952
same,normalized growth,"locus YCL061C, strain MRC1, active compounds read low",0.967
same,normalized growth,"locus YCL069W, strain vba3, active compounds read low",0.948
same,normalized growth,"locus YCR088W, strain abp1, active compounds read low",0.936
same,normalized growth,"locus YDL005C, strain med2, active compounds read low",0.962
same,normalized growth,"locus YDL040C, strain nat1, active compounds read low",0.951
same,normalized growth,"locus YDR001C, strain nth1, active compounds read low",0.936
same,normalized growth,"locus YDR069C, strain doa4, active compounds read low",0.953
same,normalized growth,"locus YDR137W, strain rgp1, active compounds read low",0.688 (active)
same,normalized growth,"locus YDR159W, strain sac3, active compounds read low",0.971
same,normalized growth,"locus YDR195W, strain ref2",1.12
same,normalized growth,"locus YDR297W, strain sur2, active compounds read low",0.937
same,normalized growth,"locus YDR334W, strain swr1, active compounds read low",0.921
same,normalized growth,"locus YDR335W, strain msn5, active compounds read low",0.938
same,normalized growth,"locus YDR392W, strain spt3, active compounds read low",0.601 (active)
same,normalized growth,"locus YEL003W, strain gim4, active compounds read low",0.94
same,normalized growth,"locus YEL037C, strain rad23, active compounds read low",0.961
same,normalized growth,"locus YEL061C, strain CIN8 (second series), active compounds read low",0.943
same,normalized growth,"locus YER015W, strain faa2, active compounds read low",0.965
same,normalized growth,"locus YER016W, strain bim1, active compounds read low",0.96
same,normalized growth,"locus YER111C, strain swi4, active compounds read low",0.955
same,normalized growth,"locus YER155C, strain BEM2 (second series), active compounds read low",0.89
same,normalized growth,"locus YFR010W, strain ubp6, active compounds read low",0.951
same,normalized growth,"locus YGL167C, strain pmr1, active compounds read low",0.927
same,normalized growth,"locus YGL173C, strain kem1, active compounds read low",0.908
same,normalized growth,"locus YGL227W, strain vid30, active compounds read low",0.939
same,normalized growth,"locus YGL240W, strain doc1, active compounds read low",0.93
same,normalized growth,"locus YGL253W, strain hxk2, active compounds read low",0.969
same,normalized growth,"locus YHR013C, strain ard1, active compounds read low",0.623 (active)
same,normalized growth,"locus YHR027C, strain rpn1, active compounds read low",0.929
same,normalized growth,"locus YHR030C, strain SLT2, active compounds read low",0.955
same,normalized growth,"locus YHR079C, strain IRE1, active compounds read low",0.955
same,normalized growth,"locus YHR142W, strain chs7, active compounds read low",0.897
same,normalized growth,"locus YJL092W, strain hpr5, active compounds read low",0.972
same,normalized growth,"locus YJL095W, strain BCK1 (second series), active compounds read low",0.955
same,normalized growth,"locus YJL095W, strain BCK1, active compounds read low",0.916
same,normalized growth,"locus YJL115W, strain asf1, active compounds read low",0.951
same,normalized growth,"locus YJL129C, strain trk1, active compounds read low",0.97
same,normalized growth,"locus YJL154C, strain vps35, active compounds read low",0.939
same,normalized growth,"locus YJL164C, strain tpk1, active compounds read low",0.957
same,normalized growth,"locus YJL166W, strain qcr8, active compounds read low",0.955
same,normalized growth,"locus YJL187C, strain SWE1, active compounds read low",0.951
same,normalized growth,"locus YJR066W, strain TOR1, active compounds read low",0.92
same,normalized growth,"locus YKL160W, strain elf1, active compounds read low",0.935
same,normalized growth,"locus YKR026C, strain gcn3, active compounds read low",0.951
same,normalized growth,"locus YKR091W, strain srl3, active compounds read low",0.951
same,normalized growth,"locus YLL001W, strain dnm1, active compounds read low",0.979
same,normalized growth,"locus YLL026W, active compounds read low",0.925 (active)
same,normalized growth,"locus YLL041C, strain sdh2, active compounds read low",0.967
same,normalized growth,"locus YLR027C, strain aat2, active compounds read low",0.95
same,normalized growth,"locus YLR113W, strain HOG1, active compounds read low",0.915
same,normalized growth,"locus YLR221C, strain rsa3, active compounds read low",0.958
same,normalized growth,"locus YLR258W, strain gsy2, active compounds read low",0.955
same,normalized growth,"locus YLR262C, strain YPT6 (second series), active compounds read low",0.776 (active)
same,normalized growth,"locus YLR320W, strain mms22, active compounds read low",0.875 (active)
same,normalized growth,"locus YLR342W, strain FKS1, active compounds read low",0.962
same,normalized growth,"locus YLR357W, strain rsc2, active compounds read low",0.992
same,normalized growth,"locus YLR370C, strain arc18, active compounds read low",0.918
same,normalized growth,"locus YLR384C, strain iki3, active compounds read low",0.952
same,normalized growth,"locus YML120C, strain ndi1, active compounds read low",0.934
same,normalized growth,"locus YMR058W, strain fet3, active compounds read low",0.897 (active)
same,normalized growth,"locus YMR125W, strain sto1, active compounds read low",0.961
same,normalized growth,"locus YMR129W, active compounds read low",0.954
same,normalized growth,"locus YMR205C, strain PFK2, active compounds read low",0.973
same,normalized growth,"locus YMR231W, strain pep5, active compounds read low",0.969
same,normalized growth,"locus YNL071W, strain lat1, active compounds read low",0.875 (active)
same,normalized growth,"locus YNL183C, strain NPR1, active compounds read low",0.908
same,normalized growth,"locus YNL209W, strain ssb2, active compounds read low",0.946
same,normalized growth,"locus YNL248C, strain rpa49, active compounds read low",0.944
same,normalized growth,"locus YNL322C, strain KRE1 (second series), active compounds read low",0.963
same,normalized growth,"locus YNR049C, strain mso1, active compounds read low",0.944
same,normalized growth,"locus YOR001W, strain rrp6, active compounds read low",0.95
same,normalized growth,"locus YOR070C, strain gyp1, active compounds read low",0.0944 (active)
same,normalized growth,"locus YOR080W, strain dia2, active compounds read low",0.973
same,normalized growth,"locus YOR083W, strain WHI5, active compounds read low",0.945
same,normalized growth,"locus YOR106W, strain vam3, active compounds read low",0.905
same,normalized growth,"locus YOR231W, strain MKK1, active compounds read low",0.946
same,normalized growth,"locus YOR265W, strain rbl2, active compounds read low",0.955
same,normalized growth,"locus YOR270C, strain vph1, active compounds read low",0.414 (active)
same,normalized growth,"locus YOR290C, strain snf2, active compounds read low",0.945
same,normalized growth,"locus YPL051W, strain arl3, active compounds read low",0.932
same,normalized growth,"locus YPL078C, strain atp4, active compounds read low",0.878 (active)
same,normalized growth,"locus YPL106C, strain sse1, active compounds read low",0.732 (active)
same,normalized growth,"locus YPL240C, strain hsp82, active compounds read low",0.965
same,normalized growth,"locus YPL256C, strain CLN2, active compounds read low",0.961
